This is part of a sample that, as a whole, favours compounds with a hit. Of some 83,000 tested, about 20% had one in any assay.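 Interpretation: 100, growth as untreated; towards 0, rising growth inhibition; 0, no net growth; 0 to -100, cell death. Compounds scoring below 10 were considered active.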 Calls of active or inactive are those of the source.
Columns and labels:
Test in all cases: NCI-60 one-dose screen, 48 h (100 = growth as untreated, 0 = no growth, -100 = all killed)
Conditions in all cases: 10 µM unless noted
SR leukemia = tested on: SR leukemia
RPMI-8226 leukemia = tested on: RPMI-8226 leukemia
OVCAR-8 ovarian = tested on: OVCAR-8 ovarian
OVCAR-5 ovarian = tested on: OVCAR-5 ovarian
OVCAR-4 ovarian = tested on: OVCAR-4 ovarian
SK-OV-3 ovarian = tested on: SK-OV-3 ovarian
IGROV1 ovarian = tested on: IGROV1 ovarian
OVCAR-3 ovarian = tested on: OVCAR-3 ovarian
HS 578T breast = tested on: HS 578T breast
NCI/ADR-RES ovarian = tested on: NCI/ADR-RES ovarian
T-47D breast = tested on: T-47D breast
BT-549 breast = tested on: BT-549 breast
MDA-MB-435 melanoma = tested on: MDA-MB-435 melanoma
SW-620 colon = tested on: SW-620 colon
MCF7 breast = tested on: MCF7 breast
HCT-116 colon = tested on: HCT-116 colon
HCC-2998 colon = tested on: HCC-2998 colon
KM12 colon = tested on: KM12 colon

Measured: growth

Cn1c(/C=C/[N+](=O)[O-])cc2ccccc21
inactive: OVCAR-8 ovarian 10.8% | OVCAR-4 ovarian 94.2% | SK-OV-3 ovarian 82.4% | OVCAR-3 ovarian 88.3% | HS 578T breast 70.2% | NCI/ADR-RES ovarian 59.5% | T-47D breast 37.4%
active: SR leukemia -7.91% | RPMI-8226 leukemia -17.3% | OVCAR-5 ovarian 7.36% | IGROV1 ovarian 0.609% | BT-549 breast -43.2% | MDA-MB-435 melanoma -21.6% | SW-620 colon -70.8% | MCF7 breast -50.5% | HCT-116 colon -74% | HCC-2998 colon -95.1% | KM12 colon -63.8%

Cc1ccc(-c2cc(C(=O)N3N=C(c4ccc(N)cc4)CC3c3ccc(Cl)cc3)c3ccccc3n2)cc1 (stereo unspecified)
active: HS 578T breast 6.64% | MDA-MB-435 melanoma -61.7%
inactive: SR leukemia 11.2% | RPMI-8226 leukemia 19.9% | OVCAR-8 ovarian 25.7% | OVCAR-5 ovarian 75.2% | OVCAR-4 ovarian 69% | SK-OV-3 ovarian 34.2% | IGROV1 ovarian 47.4% | OVCAR-3 ovarian 14.6% | NCI/ADR-RES ovarian 21.7% | T-47D breast 35.9% | BT-549 breast 30.8% | SW-620 colon 33.8% | MCF7 breast 17.8% | HCT-116 colon 11.8% | HCC-2998 colon 37.9% | KM12 colon 27.9%

N#Cc1c(-c2cccc([N+](=O)[O-])c2)cc(-c2ccc(Nc3nc(Nc4ccc(F)cc4)nc(Nc4ccc(F)cc4)n3)cc2)nc1N
inactive: SR leukemia 62.9% | RPMI-8226 leukemia 52.3% | OVCAR-8 ovarian 89.1% | OVCAR-5 ovarian 102% | OVCAR-4 ovarian 114% | SK-OV-3 ovarian 143% | IGROV1 ovarian 90.9% | OVCAR-3 ovarian 100% | HS 578T breast 87.9% | NCI/ADR-RES ovarian 101% | T-47D breast 115% | BT-549 breast 173% | MDA-MB-435 melanoma 112% | SW-620 colon 108% | MCF7 breast 291% | HCT-116 colon 108% | HCC-2998 colon 113% | KM12 colon 114%

CC(C)(C)c1cc(C=Nc2cccc(C(F)(F)F)c2)c(O)c(C(C)(C)C)c1
inactive: SR leukemia 77.7% | RPMI-8226 leukemia 74.5% | OVCAR-8 ovarian 88.1% | OVCAR-5 ovarian 105% | OVCAR-4 ovarian 97.3% | SK-OV-3 ovarian 100% | IGROV1 ovarian 105% | OVCAR-3 ovarian 95% | HS 578T breast 102% | NCI/ADR-RES ovarian 99.9% | T-47D breast 88.5% | BT-549 breast 106% | MDA-MB-435 melanoma 108% | SW-620 colon 101% | MCF7 breast 97.7% | HCT-116 colon 94.1% | HCC-2998 colon 108% | KM12 colon 102%

COc1ccc(C2C(C#N)=C(N)Oc3c2sc2c(Br)cccc32)cc1 (stereo unspecified)
inactive: RPMI-8226 leukemia 12.5% | OVCAR-8 ovarian 35.1% | OVCAR-5 ovarian 50.5% | OVCAR-4 ovarian 64.4% | SK-OV-3 ovarian 35.2% | IGROV1 ovarian 42.7% | OVCAR-3 ovarian 10.6% | HS 578T breast 41.8% | T-47D breast 27.2% | BT-549 breast 34.4% | SW-620 colon 32% | MCF7 breast 13.1% | HCT-116 colon 22.4% | HCC-2998 colon 56.8% | KM12 colon 27.5%
active: SR leukemia 8.82% | NCI/ADR-RES ovarian 6.27% | MDA-MB-435 melanoma -18.1%

O=C1CCCc2nc3sc4c(=O)n(-c5ccccc5Cl)nnc4c3cc21
inactive: SR leukemia 87.8% | RPMI-8226 leukemia 87.6% | OVCAR-8 ovarian 92.2% | OVCAR-5 ovarian 100% | OVCAR-4 ovarian 105% | SK-OV-3 ovarian 107% | IGROV1 ovarian 99.9% | OVCAR-3 ovarian 114% | HS 578T breast 99% | NCI/ADR-RES ovarian 103% | T-47D breast 83.8% | BT-549 breast 102% | MDA-MB-435 melanoma 102% | SW-620 colon 102% | MCF7 breast 90.4% | HCT-116 colon 96% | HCC-2998 colon 118% | KM12 colon 107%

CCCn1c(=S)sc2c1nc(C)n1c(Nc3ccccc3)nnc21
inactive: SR leukemia 61.4% | RPMI-8226 leukemia 45.9% | OVCAR-8 ovarian 71.3% | OVCAR-5 ovarian 107% | OVCAR-4 ovarian 42.8% | SK-OV-3 ovarian 89.2% | IGROV1 ovarian 80.3% | OVCAR-3 ovarian 61.5% | HS 578T breast 97.4% | NCI/ADR-RES ovarian 85.4% | T-47D breast 15.6% | BT-549 breast 76.2% | MDA-MB-435 melanoma 63.7% | SW-620 colon 104% | MCF7 breast 77% | HCT-116 colon 59.1% | HCC-2998 colon 78.3% | KM12 colon 96.5%

O=C(/C=C/C12c3ccccc3C(c3ccccc31)C1C(=O)NC(=O)C12)c1ccc(F)cc1 (stereo unspecified)
inactive: OVCAR-5 ovarian 28% | OVCAR-4 ovarian 30.3% | IGROV1 ovarian 13.2% | HS 578T breast 23.7% | T-47D breast 12.2% | MCF7 breast 11.8% | HCC-2998 colon 10.9%
active: SR leukemia 0.421% | RPMI-8226 leukemia -24% | OVCAR-8 ovarian -64.2% | SK-OV-3 ovarian -1.75% | OVCAR-3 ovarian -10.1% | NCI/ADR-RES ovarian 5.4% | BT-549 breast 2.77% | MDA-MB-435 melanoma -12.8% | SW-620 colon 4.25% | HCT-116 colon -18.6% | KM12 colon 8.33%

CN1CCN(c2ccc(NC(=O)c3cncnc3Nc3ccc4c(ccn4Cc4cccc(F)c4)c3)cc2)CC1
inactive: SR leukemia 10.9% | RPMI-8226 leukemia 46.1% | OVCAR-8 ovarian 34.9% | OVCAR-5 ovarian 65.5% | OVCAR-4 ovarian 66.2% | SK-OV-3 ovarian 97.4% | IGROV1 ovarian 77.1% | OVCAR-3 ovarian 80.8% | HS 578T breast 68.3% | NCI/ADR-RES ovarian 75.8% | T-47D breast 48.8% | BT-549 breast 85.6% | MCF7 breast 12.8% | HCT-116 colon 13.1% | HCC-2998 colon 61.6% | KM12 colon 46.7%
active: MDA-MB-435 melanoma -79.7% | SW-620 colon 5.18%

CCCCCCC(CCCC)COC(=O)c1ccc(Cl)cc1 (stereo unspecified)
inactive: SR leukemia 99.1% | RPMI-8226 leukemia 108% | OVCAR-8 ovarian 109% | OVCAR-5 ovarian 115% | OVCAR-4 ovarian 99.4% | SK-OV-3 ovarian 107% | IGROV1 ovarian 111% | OVCAR-3 ovarian 114% | HS 578T breast 109% | NCI/ADR-RES ovarian 115% | T-47D breast 103% | BT-549 breast 107% | MDA-MB-435 melanoma 107% | SW-620 colon 109% | MCF7 breast 101% | HCT-116 colon 104% | HCC-2998 colon 121% | KM12 colon 108%

CN1C(=O)/C(=C/c2ccc(C(=O)Nc3ncc(Cc4ccc(F)cc4)s3)cc2)SC1=S
inactive: SR leukemia 44.5% | RPMI-8226 leukemia 54.6% | OVCAR-8 ovarian 57.9% | OVCAR-5 ovarian 61.2% | OVCAR-4 ovarian 60.1% | SK-OV-3 ovarian 40.3% | IGROV1 ovarian 54.3% | OVCAR-3 ovarian 27.7% | HS 578T breast 37.9% | NCI/ADR-RES ovarian 28.7% | T-47D breast 34.5% | BT-549 breast 54.9% | SW-620 colon 28.8% | MCF7 breast 46.8% | HCT-116 colon 32.6% | HCC-2998 colon 41.1% | KM12 colon 15.6%
active: MDA-MB-435 melanoma -36.3%

COc1cccc(/C=C/C(=O)c2cc3c(N)c(C(=O)Nc4ccccc4C)sc3nc2C)c1
inactive: SR leukemia 10.8% | OVCAR-5 ovarian 87.2% | OVCAR-4 ovarian 70.9% | SK-OV-3 ovarian 104% | IGROV1 ovarian 19.4% | HS 578T breast 13.9% | NCI/ADR-RES ovarian 10.1% | T-47D breast 56.2% | BT-549 breast 37.8% | HCT-116 colon 41.8% | HCC-2998 colon 35.1% | KM12 colon 27.4%
active: RPMI-8226 leukemia -20.8% | OVCAR-8 ovarian -33.9% | OVCAR-3 ovarian 3.31% | MDA-MB-435 melanoma -26.3% | SW-620 colon 1.68% | MCF7 breast 7.39%

COc1cc2ncnc(Nc3ccc(F)c(Cl)c3)c2cc1OCC(=O)N1CCN(c2ccc(F)cc2)CC1
inactive: SR leukemia 79% | RPMI-8226 leukemia 98.8% | OVCAR-8 ovarian 107% | OVCAR-5 ovarian 60.6% | OVCAR-4 ovarian 82% | SK-OV-3 ovarian 88.1% | IGROV1 ovarian 46.9% | OVCAR-3 ovarian 83.4% | HS 578T breast 89.3% | NCI/ADR-RES ovarian 82.7% | T-47D breast 75.2% | BT-549 breast 101% | MDA-MB-435 melanoma 96.5% | SW-620 colon 101% | MCF7 breast 83.8% | HCT-116 colon 88.7% | HCC-2998 colon 98.1% | KM12 colon 100%

CN1CCN(Cc2cc(NC(=O)c3cccc(C#Cc4cccc5[nH]nc(N)c45)c3)cc(C(F)(F)F)c2)CC1
active: SR leukemia -28.7% | MDA-MB-435 melanoma -21.4% | SW-620 colon -45.2% | MCF7 breast -23.4% | HCT-116 colon -86.8% | HCC-2998 colon -70.9%
inactive: RPMI-8226 leukemia 11.2% | OVCAR-8 ovarian 41% | OVCAR-5 ovarian 36.1% | OVCAR-4 ovarian 24.8% | SK-OV-3 ovarian 81.6% | IGROV1 ovarian 11.1% | OVCAR-3 ovarian 64.1% | HS 578T breast 22.3% | NCI/ADR-RES ovarian 50.8% | T-47D breast 49% | BT-549 breast 46% | KM12 colon 13.7%

CCOC(=O)Nc1nc2ccc(SCC(C)C)cc2s1
inactive: SR leukemia 12.5% | RPMI-8226 leukemia 32.3% | OVCAR-8 ovarian 49.1% | OVCAR-5 ovarian 50.2% | OVCAR-4 ovarian 95.3% | SK-OV-3 ovarian 28.6% | IGROV1 ovarian 51.1% | HS 578T breast 30.3% | NCI/ADR-RES ovarian 14.1% | T-47D breast 24.3% | BT-549 breast 47.1% | MDA-MB-435 melanoma 104% | SW-620 colon 33.8% | MCF7 breast 20.6% | HCT-116 colon 31.4% | HCC-2998 colon 75% | KM12 colon 34.4%
active: OVCAR-3 ovarian -16.4%

COc1ccc(C2C3=C(COC3=O)N(CCO)c3cc4c(cc32)OCCO4)cc1OC (stereo unspecified)
active: OVCAR-3 ovarian -37% | HS 578T breast -11.4% | MDA-MB-435 melanoma -44.1%
inactive: SR leukemia 16.8% | RPMI-8226 leukemia 28.5% | OVCAR-8 ovarian 53.3% | OVCAR-5 ovarian 67.1% | OVCAR-4 ovarian 41.3% | SK-OV-3 ovarian 29.2% | IGROV1 ovarian 37.1% | NCI/ADR-RES ovarian 65.4% | T-47D breast 25.9% | BT-549 breast 53.9% | SW-620 colon 13.2% | MCF7 breast 15.9% | HCT-116 colon 18.2% | HCC-2998 colon 48.7% | KM12 colon 23.2%

Nc1c(C(=O)O)cc(Cl)cc1[N+](=O)[O-]
inactive: SR leukemia 109% | RPMI-8226 leukemia 104% | OVCAR-8 ovarian 92.7% | OVCAR-5 ovarian 90.4% | OVCAR-4 ovarian 99.5% | SK-OV-3 ovarian 101% | IGROV1 ovarian 100% | OVCAR-3 ovarian 105% | HS 578T breast 101% | NCI/ADR-RES ovarian 97.8% | T-47D breast 95.6% | BT-549 breast 109% | MDA-MB-435 melanoma 105% | SW-620 colon 99.5% | MCF7 breast 95.2% | HCT-116 colon 94.6% | HCC-2998 colon 95.1% | KM12 colon 105%

From PubChem BioAssay (NCI)
